Data reported in publication PMC4336329 (PLoS ONE, 2015).
About 14,000 (4.5%) of roughly 310,000 compounds showed an effect of 50% or more. The effect is printed as a negative number. The list comes from a sample in which strong results are over-represented; it also holds similar structures and randomly drawn compounds.

These compounds were tested against human ether-à-go-go-related gene (hERG) potassium channel (human, UniProt Q12809) (assay: primary screen, population patch clamp on CHO cells stably expressing hERG; higher = less effect of the substance).
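Note: peak tail current of the secondary pulse compared with the same well before compound.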

human ether-à-go-go-related gene (hERG) potassium channel, sequence (Q12809 whole entry, looked up): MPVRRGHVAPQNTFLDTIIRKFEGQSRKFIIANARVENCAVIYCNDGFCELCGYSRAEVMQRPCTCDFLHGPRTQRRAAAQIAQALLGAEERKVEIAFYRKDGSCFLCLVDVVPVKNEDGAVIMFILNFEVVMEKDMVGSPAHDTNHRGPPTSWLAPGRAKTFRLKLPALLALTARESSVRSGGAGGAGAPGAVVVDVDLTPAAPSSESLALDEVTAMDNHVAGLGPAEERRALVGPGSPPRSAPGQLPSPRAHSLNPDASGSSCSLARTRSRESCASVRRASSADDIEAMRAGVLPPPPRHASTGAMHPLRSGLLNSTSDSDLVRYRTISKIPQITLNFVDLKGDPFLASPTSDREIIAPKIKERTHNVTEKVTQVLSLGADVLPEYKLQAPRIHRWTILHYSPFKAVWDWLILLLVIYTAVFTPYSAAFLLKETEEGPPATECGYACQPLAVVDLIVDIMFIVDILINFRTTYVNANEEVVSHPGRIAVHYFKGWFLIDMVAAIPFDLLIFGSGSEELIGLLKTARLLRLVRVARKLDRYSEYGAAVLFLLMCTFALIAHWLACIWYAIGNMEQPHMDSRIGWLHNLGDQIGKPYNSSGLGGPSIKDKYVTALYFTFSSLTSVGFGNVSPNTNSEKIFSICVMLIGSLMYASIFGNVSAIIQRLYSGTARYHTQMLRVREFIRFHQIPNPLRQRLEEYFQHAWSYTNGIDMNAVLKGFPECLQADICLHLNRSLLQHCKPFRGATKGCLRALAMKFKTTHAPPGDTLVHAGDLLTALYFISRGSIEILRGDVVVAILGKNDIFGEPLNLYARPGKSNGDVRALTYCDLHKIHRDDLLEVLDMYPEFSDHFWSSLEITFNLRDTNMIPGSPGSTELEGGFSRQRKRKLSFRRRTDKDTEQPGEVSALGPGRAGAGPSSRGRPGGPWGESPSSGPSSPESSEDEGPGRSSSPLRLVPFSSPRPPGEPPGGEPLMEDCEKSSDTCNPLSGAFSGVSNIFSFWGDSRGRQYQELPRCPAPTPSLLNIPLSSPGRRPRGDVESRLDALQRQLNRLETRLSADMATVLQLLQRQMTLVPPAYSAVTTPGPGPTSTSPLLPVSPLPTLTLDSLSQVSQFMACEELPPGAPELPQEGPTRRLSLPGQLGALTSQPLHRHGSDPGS

| SMILES | hERG current change (%, negative = inhibition) at 10uM [%] |
| --- | --- |
| Cc1onc(-c2ccccc2)c1C(=O)Nc1sc2c(c1C(N)=O)CCC2 | 6.44 |
| Cc1ccc(C(=O)N2CCN(c3ccccc3)CC2)cc1NC(=O)c1ccco1 | -45.7 |
| Cc1ccc(CCNC(=O)CN2CCN(Cc3ccccc3F)C2=O)cc1 | -8.3 |
| CCOc1ccc(NC(=O)c2ccc(NC(=S)NC3CCCCC3)cc2)cc1 | 20.9 |
| O=C(O)c1cccc(Oc2ncnc3sc4c(c23)CCCC4)c1 | 34.5 |
| COC(=O)C1=C(c2ccc(F)cc2OCc2ccccc2)C[C@@H]2CC[C@H]1N2C(=O)NCc1ccc(OC)c(OC)c1 | -2.13 |
| CCOc1cccc2sc(N(CCCN(C)C)C(=O)c3ccc(S(=O)(=O)N(C)c4ccccc4)cc3)nc12.Cl | -83.7 |
| Cc1cccc(C)c1NC(=O)CSc1ccc([N+](=O)[O-])cn1 | -12.3 |
| COc1cccc(C2=NOC(C(=O)NCc3cccnc3)C2)c1 (centres unmarked) | 35.6 |
| CC(=O)c1cc(Cl)ccc1OCc1cccc(S(=O)(=O)N2CCOCC2)c1 | -68.9 |
| O=C(CCOc1ccccc1)Nc1ccnn1C1CCN(Cc2ccccc2)CC1 | -50 |
| Cc1nc2c(ccc3nc(NC(=O)c4ccc5c(c4)OCCO5)sc32)s1 | -74.3 |
| COc1ccc(N2CCN(C(=O)COc3ccc4c(C)cc(=O)oc4c3C)CC2)cc1 | 20.6 |
| N#Cc1cc([N+](=O)[O-])cnc1N(CCO)CCO | -1.1 |
| OCC1(Cc2ccccc2)CCN(C2CCN(c3ccccc3F)CC2)CC1 | -68.8 |
| COCCNC(=O)CCn1nc(-c2ccc(Cl)cc2)ccc1=O | -30.2 |
| COC(=O)c1nc2n(n1)C(c1ccc([N+](=O)[O-])cc1)C(C(=O)Nc1ccc(Cl)cc1)=C(C)N2 (centres unmarked) | 13.5 |
| C/C(=N\NC(=O)c1ccccc1O)C1CC1 | -62.2 |
| COCC1CCCCC1OS(N)(=O)=O (centres unmarked) | 5.38 |
| CC(C)C(NC(=O)c1ccccc1F)C(=O)OCC(=O)c1ccc(F)cc1 (centres unmarked) | -9.49 |
| Cc1nc2c(C(=O)N3CCN(c4ccccn4)CC3)cnn2c(C)c1Cc1cccc(Cl)c1 | -43.4 |
| COCC(=O)N1CCC(Oc2ccc(C(=O)NC3Cc4ccccc4C3)cc2)CC1 | -3.57 |

| SMILES | hERG current change (%, negative = inhibition) at 10uM [%] |
| --- | --- |
| CCOc1cc(NC(=O)c2ccccn2)c(OCC)cc1NC(=O)c1cccc(C)c1 | 8.7 |
| CCOc1ccc(NC(=O)CSc2ccc3nnc(-c4ccccn4)n3n2)cc1 | -54.3 |
| Cc1ccc(SCc2cn3c(C)cc(C)nc3n2)cc1 | -67.1 |
| CCOc1ccc(NC(=S)NCCCc2ccccc2)cc1 | -12.4 |
| CC(=O)c1cc(F)c(N2CCN(C(=O)COc3ccccc3F)CC2)cc1C | -7.84 |
| CN1C(=O)C(C)(C)c2cc(S(=O)(=O)N3CCN(c4ccccc4F)CC3)ccc21 | -3.03 |
| O=C(Nc1ncccc1O)c1ccc2c(c1)OCO2 | 3.08 |
| O=C(CSc1nc2ccc([N+](=O)[O-])cc2s1)NCC1CCCO1 (centres unmarked) | -54.4 |
| COc1ccc(/C=C/C(=O)NC(=S)NNC(=O)Cc2cccs2)cc1OC | 17.9 |
| Cc1ccc(O)c(C2=Nc3ccccc3N=C(c3cccc([N+](=O)[O-])c3)C2)c1 | 20.9 |
| CC(C)OCCCNC(=O)c1ccc2c(=O)n(Cc3ccc4c(c3)OCO4)c(=S)[nH]c2c1 | 21.3 |
| COC(=O)c1ccc2nc(C)cc(Nc3ccccc3C)c2c1.Cl | -47.5 |
| O=C(NC(NNc1ccc([N+](=O)[O-])cc1)(C(F)(F)F)C(F)(F)F)c1ccc(F)cc1 | -2.67 |
| CN(CC(=O)Nc1cccc2ccccc12)c1ccc(S(=O)(=O)N2CCOCC2)cn1 | 11.8 |
| Cc1cc(Br)c(NC(=O)COC(=O)CSc2nnc(-c3ccc(Cl)cc3)o2)c(Br)c1 | 1.39 |
| Cc1ccccc1CC1(CO)CCCN(Cc2cn[nH]c2-c2ccccc2)C1 (centres unmarked) | -23.9 |
| O=C(NCCc1ccccn1)c1cc(-c2ccc(Cl)cc2)nc2ccccc12 | -19.6 |
| CC1C(=O)N2CCCc3cc(S(=O)(=O)N4CCN(c5ccccc5F)CC4)cc1c32 (centres unmarked) | -8.8 |
| COc1cc(C(C)=O)ccc1OCCN1CCC(Cc2ccccc2)CC1.O=C(O)C(=O)O | -91 |
| CCCn1c2c(c(O)c(C(=O)NC)c1=O)CCCC2 | -6.66 |
| COCC1CCN(Cc2cn(Cc3ccccc3)nc2-c2cc3ccccc3o2)CC1 | -76.6 |
| CC(C)(C)c1ccc(-c2nnc(NC(=O)c3ccccc3)s2)cc1 | -13.6 |

| SMILES | hERG current change (%, negative = inhibition) at 10uM [%] |
| --- | --- |
| O=C(NCCCn1ccnc1)c1cc(-c2ccncc2)nc2ccccc12 | -56.3 |
| COC(=O)Cn1cc(C(=O)OC)c2ccccc21 | -4.51 |
| COc1cc(/C=N/Nc2ccc(Cl)c(C(=O)O)c2)ccc1OCC(=O)N1C(C)CCCC1C (centres unmarked) | 16.5 |
| Cl.c1ccc2c(CN3CCCCCC3)c[nH]c2c1 | -18.1 |
| COc1ccccc1C(=O)N1CC(=O)Nc2ccc(C)cc2C1c1ccc(F)cc1 (centres unmarked) | -38.6 |
| CCOc1cc(NC2CS(=O)(=O)CC2O)c(OCC)cc1NC(=O)c1ccccc1 (centres unmarked) | 5.95 |
| Cc1ccc(C(=O)N/C(=C\c2ccc(-c3cccc([N+](=O)[O-])c3)o2)C(=O)NC(C)(C)C)cc1 | 1.94 |
| CN1CCN(S(=O)(=O)c2cccc(C(=O)N(Cc3ccccc3)c3ccccc3)c2)CC1 | -19.9 |
| Cc1cc(C)nc(N2CCC(C(=O)NCc3ccco3)CC2)n1 | -1.73 |
| COc1ccc(-n2nc(C(=O)NCc3ccco3)c3c4ccccc4n(C)c3c2=O)cc1 | 18.1 |
| O=[N+]([O-])c1ccc(Sc2cccc3cccnc23)c([N+](=O)[O-])c1 | 16.6 |
| Oc1ccc(N=Nc2ccc3c(c2)OCCO3)c(O)c1 | 22.6 |
| CCN(CC)CCCNC(=O)c1c(O)c2cc(F)cc3c2n(c1=O)C(C)CC3.Cl (centres unmarked) | -50.5 |
| O=c1[nH]cccc1-c1nc2ccccc2n1Cc1ccc(F)cc1 | -22.5 |
| COc1ccccc1CN1CCc2c([nH]c3ccccc23)C1 | -23 |
| CCOCCn1c(N2CCCC2)nc2c1c(=O)[nH]c(=O)n2C | 15.1 |
| Cc1ccc(/C=C/C(=O)N(Cc2cccs2)C2CCS(=O)(=O)C2)cc1 (centres unmarked) | -79 |
| COc1ccc(S(=O)(=O)N2CCCCC2)cc1NC(=O)CN(Cc1ccco1)Cc1ccco1 | -23.7 |
| Cc1nc2ccccc2c(=O)n1NC(=O)C1CC1 | 16.3 |
| COc1ccc(OC)c(CN2CCCCCC2)c1.O=C(O)C(=O)O | 15.7 |
| CCN1CCN(C(c2ccc(F)cc2)c2nnnn2Cc2ccc3c(c2)OCO3)CC1.Cl (centres unmarked) | -44 |
| CCc1ccc(NC(=O)CC2C(=O)N(c3ccc(C)cc3)C(=O)N2CCc2ccncc2)cc1 (centres unmarked) | -55.8 |

| SMILES | hERG current change (%, negative = inhibition) at 10uM [%] |
| --- | --- |
| C=CCN(c1ccccc1)S(=O)(=O)c1cccc(C(=O)NC2CCC(O)CC2)c1 (centres unmarked) | -7.48 |
| O=C(CSc1nnc(-c2ccccc2)c2ccccc12)NCCN1C(=O)CSC1=O | -27.6 |
| CC(Sc1nnc(-c2cccs2)n1-c1ccccc1)C(=O)NCc1ccc2c(c1)OCO2 (centres unmarked) | -74.8 |
| Cc1noc(C)c1COC(=O)Cc1ccc(Cl)cc1 | -5.13 |
| O=C(CN1CCN(Cc2ccccc2)CC1)N1N=CCC1c1ccccc1 (centres unmarked) | -1.06 |
| CCN1C(=NCCCCO)N[C@@H](c2cccc(C(F)(F)F)c2)C(C(=O)OC)=C1C | 5.89 |
| CN1CCN(C(=O)C2=C[C@H](c3coc4ccccc4c3=O)C[C@H](OCCCCO)O2)CC1 | -20.3 |
| CCn1c(SCC(=O)N/N=C/C=C\c2ccccc2[N+](=O)[O-])nnc1-c1ccccc1 | -67 |
| O=C(NC1CCCC1)c1cc2nc(-c3ccco3)cc(C(F)(F)F)n2n1 | 20.1 |
| O=C(c1ccccc1)N1CCC(O)(c2cccnc2)CC1 | 16.1 |
| Cc1cccn2c(=O)c3cc(C(=O)NCCN4CCOCC4)c(=N)n(Cc4ccc(F)cc4)c3nc12 | -72.9 |
| COc1cc(C)ccc1OCCOCCN(C)Cc1ccccc1.O=C(O)C(=O)O | -32.8 |
| Cc1cccc(N2CCN(C(=O)C3CCCN(S(=O)(=O)c4c(C)noc4C)C3)CC2)c1C (centres unmarked) | -22.3 |
| COc1ccc(CCC(C)NCc2ccccc2OC)cc1 (centres unmarked) | -40.4 |
| Cc1ccc(S(=O)(=O)N(C)C)cc1NC(=O)COC(=O)c1c(-c2ccccc2)noc1C | -24.8 |
| COc1ccc(N2Cc3ccccc3C2=O)cc1 | 16.2 |
| Cc1ccc2c(c1)C1CN(C)CCC1N2C(=O)COc1ccccc1F (centres unmarked) | -4.18 |
| COc1cccc(C2(c3cccc(OC)c3)CC2C(=O)Nc2ccccc2Cl)c1 (centres unmarked) | 14 |
| CCC(=O)Nc1ccc2c(c1)nc(CN1CCN(C(C)=O)CC1)n2C | -0.94 |
| N#C/C(=N\Nc1ccc(Cl)cc1)C(=N)N1CCCCC1 | -31.1 |
